Screens (PubChem)
HSF1 inhib – HSF1 inhibition. NIH3T3-HGL HSE-luciferase, MG132-induced, luminescence 8 h; hits give low values. activity change, negative = inhibition, % at 7.5 µM (by protocol). 0.77% of 300,000 active. AID 2098;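 active = more than half of replicate wells show activity change below -50%, luminescence cut by over half; inconclusive = some wells, but at most half, below -50%; inactive = no replicate well below -50%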;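 note: luciferase reports HSF-1 transcriptional activity via heat shock element; 0% = median of DMSO wells and -100% = zero luminescence signal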
S1P3 antagonist – blocks the human S1P3 receptor | CHO S1P3 NFAT-BLA reporter, FRET fluorescence, antagonist mode | inhibition, % at 4.98 µM | Q99500 | 0.27% of 170,000 active | AID 485;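 active = inhibition above the plate cutoff, the mean inhibition of test wells on that plate plus 3 SD, cut at about 28% in these data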;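 note: cells challenged with S1P at its EC80 of 0.8 µM; blue over green emission ratio from cleaved BLA substrate after 4 h stimulation; 0% = S1P-stimulated wells and 100% = unstimulated DMSO-only wells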
HSF1 activator – increases HSF-1 driven luciferase reporter signal; NIH3T3-HGL HSF-1 luciferase reporter, MG132, 8 h; 100% = twice DMSO control signal; activation, % at 9 µM; 1.7% of 300,000 active;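 active = mean replicate activation of at least 50% with a set share of replicates each reaching 50%; inconclusive = only one of those two conditions met; inactive = mean below 50% and too few replicates reaching it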;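 note: 0% = median of the neutral control wells and 100% = twice that signal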
Hsp70 act – switches on Hsp70 transcription. HeLa Hsp70 promoter luciferase reporter, luminescence; scaled: vehicle 0, proteasome-inhibitor control 100%. activation, % at 10 µM. 0.04% of 200,000 active;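 active = activation above the mean across all tested compounds plus 3 SD, cutoff set per campaign, cut at about 5.5% in these data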;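 note: 100% = MG132 at 30 µM as the positive control and 0% = DMSO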
S1P4 ag – agonists of human S1P4 receptor | O95977 | S1P4-expressing cell line, agonist reporter assay | activation, % at 4.98 µM | 0.35% of 220,000 active; in the data active = activation above about 11%;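 note: 0% = DMSO vehicle and 100% = reference agonist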
Target sequence (O95977 whole entry, looked up): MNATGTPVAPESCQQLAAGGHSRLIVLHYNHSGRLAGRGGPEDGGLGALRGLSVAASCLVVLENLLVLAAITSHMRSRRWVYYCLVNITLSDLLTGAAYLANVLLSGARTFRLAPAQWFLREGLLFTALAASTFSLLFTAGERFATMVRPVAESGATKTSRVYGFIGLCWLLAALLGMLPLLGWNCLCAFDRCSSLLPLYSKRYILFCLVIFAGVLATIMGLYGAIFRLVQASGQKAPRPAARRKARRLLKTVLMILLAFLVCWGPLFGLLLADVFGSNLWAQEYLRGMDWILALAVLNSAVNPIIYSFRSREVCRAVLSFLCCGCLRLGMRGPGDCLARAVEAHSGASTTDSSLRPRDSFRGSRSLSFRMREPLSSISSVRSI
S1P4 antagonist – blocks the human S1P4 receptor | 0.26% of 220,000 active | inhibition, % at 4.98 µM | O95977 | S1P4-expressing cells, antagonist mode, reporter read-out | AID 1510; in the data active = inhibition above about 29%;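 note: 0% = wells stimulated with agonist and 100% = vehicle wells without agonist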
An asterisk follows results filed as active; ? = inconclusive; · = not tested or not shown. Compounds with a hit are over-represented: about 2.9% of the library has one in this group of screens.

SMILES	HSF1 inhib	S1P3 antagonist	HSF1 activator	Hsp70 act	S1P4 ag	S1P4 antagonist
COc1ccc(-c2csc(/C(C#N)=C/Nc3cc4oc5ccccc5c4cc3OC)n2)cc1	-8.6	-1.8	-23.0	-0.2	0.7	8.5
CSc1nc(N)n2nc(-c3ccc(Cl)cc3)cc2n1	15.5	6.3	34.5	·	1.0	-4.6
COC(=O)C(C)N(C(=O)c1ccc(C(=O)c2ccccc2)cc1)c1c(C)cccc1C (stereo not given)	22.7	·	65.2*	-0.6	-0.5	13.4
Cc1ccc2cccc(NC(=O)C(F)(F)F)c2n1	142.5	11.8	214.8*	-0.3	2.1	-10.0
O=C(COc1ccc2c(c1)OCO2)Nc1ccc(Cl)cn1	2.0	·	29.2	·	·	·
COc1ccc(N2C(=O)C3CCCN3C2=O)cc1 (stereo not given)	-3.4	·	-11.7	-0.2	3.2	-0.4
Nn1c(=O)c2ccccc2n2c(SCc3ccc(C(F)(F)F)cc3)nnc12	8.9	·	9.5	-0.3	-3.6	-11.5
CCCCN1C=CC(=C2C(=O)c3ccccc3C2=O)C=C1	-82.5*	-13.3	-86.7	-0.5	-1.9	-4.1
Cc1ccc2c(CN(C)Cc3ccccc3)cc(=O)oc2c1C	40.4	·	73.6*	·	·	·
Cc1ccc(CSc2nnc(CS(=O)Cc3ccc(Cl)cc3Cl)n2C)cc1 (stereo not given)	-2.1	·	-3.1	-0.1	-2.4	13.7
Nc1cc(-c2ccco2)no1	36.7	-13.7	71.9*	-0.3	0.9	-2.2
O=C(CNc1n[nH]c(=O)[nH]c1=O)N/N=C/c1ccccc1	2.3	-9.5	-2.1	·	0.7	-1.5
Cc1coc(NC(=O)CSc2nc(-c3ccc(Cl)cc3)cc(C(F)(F)F)c2C#N)n1	-69.3*	·	-75.6	-0.2	-1.3	-20.3
Cc1ccnc(NC(=O)CSc2nnc3c(n2)[nH]c2ccccc23)c1	6.9	-5.7	7.7	-0.5	-0.2	-6.8
COc1cccc(NC(=S)NNC(=O)Cn2nc(C(F)(F)F)cc2C)c1	6.8	-7.0	32.0	0.1	-0.6	-11.8
CC(=O)OCC1(C)CN(c2ccccc2)N(C(C)=O)C1=O (stereo not given)	4.0	-11.5	-5.6	-0.1	-0.5	8.3
NC(=O)c1cc2ccccc2o/c1=N/NC(=O)c1cccs1	4.6	-4.5	16.6	-0.1	-1.1	-8.1
CCCCn1c(N)c(Sc2ccc(C)cc2)c(=O)[nH]c1=O	4.3	-13.1	21.5	-0.1	0.6	-3.1
N#Cc1ncc(Cc2ccccc2)nc1C#N	97.3	·	97.2*	·	·	·
CC(C)CC(NS(=O)(=O)c1ccc2c(c1)oc(=O)n2C)C(=O)NC1CCCc2ccccc21 (stereo not given)	30.0	-39.6	62.4*	-0.3	-0.8	-15.8
COc1cccc(N2CCN(Cc3nnnn3C3CCCCC3)CC2)c1	-60.3*	-12.2	-67.5	-0.1	2.4	-16.1
CCN(CC(=O)Nc1ccc(NC(C)=O)cc1)Cc1c(O)ccc2cc(Br)ccc12	100.9	·	127.1*	·	·	·
Cc1ccccc1Nc1nc(N)nc(-c2oc3ccccc3c2C)n1	42.7	-1.9	71.9*	·	0.3	-4.3
Cn1c(SCC(=O)NCc2ccccc2)nc2ccccc21	-73.4*	·	-79.0	0.0	-1.2	-3.1
O=C(O)CCN1C(=O)c2ccc(NC(=O)CCc3ccccc3)cc2C1=O	-5.1	·	16.0	·	·	·
SMILES	HSF1 inhib	S1P3 antagonist	HSF1 activator	Hsp70 act	S1P4 ag	S1P4 antagonist
COc1ccccc1NC(=O)N1CCCC(C(=O)Nc2cccc(C)c2C)C1 (stereo not given)	7.3	-6.2	42.3	-0.3	0.7	-3.2
COc1ccc(CC(=O)Nc2cccc(SC)c2)cc1	4.9	0.9	-5.6	-0.1	2.7	-8.2
O=C(CSc1nc2cc(Cl)ccc2s1)Nc1cccc(S(=O)(=O)N2CCOCC2)c1	-54.1*	-17.0	-63.4	-0.3	3.3	-16.3
O=C(CSc1nnc(COc2ccccc2)o1)N1CCOCC1	-0.3	-17.0	-18.4	-0.1	0.5	-17.8
Cc1ccc(C(O)(C(=O)NNS(=O)(=O)c2ccc(C)cc2)c2ccc(C)cc2)cc1	2.5	18.0	5.9	-0.2	0.0	-13.4
CNC(=O)c1csc(-c2ccc(C)cc2)n1	14.1	·	16.6	-0.1	0.5	-1.0
O=C(CS(=O)CC(=O)N(CC(=O)NC1CCCC1)c1ccccc1F)Nc1ccc(F)cc1 (stereo not given)	-3.1	·	-7.6	·	·	·
Cc1cc(=O)oc2c(C)c3occc3cc12	-4.8	·	-3.5	·	·	·
N/C(Cc1nc(-c2ccc(Br)cc2)cs1)=N\O	16.6	-9.8	55.0*	0.0	-0.5	-25.9
O=C(OCCOc1ccccc1)c1n[nH]c2ccccc12	34.5	-9.5	66.9*	·	0.7	2.2
CN(C)c1ccc(N2C(=NC(=O)CCC3CCCC3)SC3CS(=O)(=O)CC32)cc1 (stereo not given)	-7.1	·	-2.0	·	·	·
COc1ccc(-c2csc(-c3ccccc3)n2)c(OC)c1	17.0	2.0	54.5*	0.0	-0.1	-0.9
O=C(N/N=C\c1cn[nH]c1-c1ccccc1)c1cccs1	-74.1*	3.1	-80.1	0.1	0.5	-5.0
CCc1nnc(N/N=C/c2cc(C)c(C)cc2C)n1N	18.6	·	11.9	·	·	·
CCOC(=O)c1ccc(NC(=O)c2c(Cl)cc(C)nc2C)cc1	2.6	·	6.2	·	·	·
O=C(CSc1nncc(=O)[nH]1)NC1CCCCC1	-1.8	·	-4.0	·	·	·
C=CCn1cc(/C=N/NC(=O)COc2cccc3cccnc23)c2ccccc21	2.1	-2.3	-9.7	-0.2	0.4	-6.8
Cc1c(N=C2SCC(=O)N2/N=C\c2ccc(Br)cc2)c(=O)n(-c2ccccc2)n1C	21.2	-0.3	66.7*	-0.3	0.1	-6.2
O=C(N/N=C/c1ccncc1)c1ccc2c(c1)OCO2	-15.1	-14.3	1.6	-0.3	1.1	-4.6
Cc1ccc(/C=[N+](\[O-])c2ccccc2C)o1	2.8	·	7.1	·	·	·
CCc1cccc2c1NC(=O)C21N2CCCC2C(C(=O)c2ccc3ccccc3c2)C12C(=O)Nc1ccccc12 (stereo not given)	16.3	-17.6	22.6	-0.1	5.3	7.4
CCCC(=O)N1CCN(c2ccc(NC(=O)c3cc4ccccc4o3)cc2Cl)CC1	-78.8*	5.4	-77.8	0.1	-3.5	-34.9
CCCCn1c(SCC(=O)NCc2ccco2)nc2c(sc3ccccc32)c1=O	-65.3*	·	-73.4	-0.3	-0.8	2.1
COc1ccc(C(=O)NCc2nnc(SCC(=O)N3CCc4ccccc43)n2C2CCCCC2)cc1	14.8	6.8	29.7	-0.3	2.1	-5.9
Cc1ccccc1/C=C1\OC(=O)c2ccccc21	23.9	·	46.5	-0.4	0.1	7.8
N/N=C1\CCCc2c1[nH]c1ccc([N+](=O)[O-])cc21	-3.3	-11.3	16.2	·	0.1	-7.7
